# Results reported in PubChem BioAssay (NCI).
# Compounds without any hit were thinned out: in the full panel of roughly 83,000, 20% have a hit.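 Single-concentration screen, 48 h exposure, 96-well plates. Endpoint: percent growth. Below 10 = active.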 Activity calls are given as the source filed them.
# System: HL-60(TB) leukemia
# Assay: NCI-60 one-dose screen, 48 h (100 = growth as untreated, 0 = no growth, -100 = all killed)
# Details: 10 µM unless noted
row,SMILES,growth
1,CCN(CC)c1ccc(N=Nc2cc(Cl)ccc2Cl)c(NC(=O)CCC(=O)O)c1,119% (inactive)
2,C=CCn1c(SCC(=O)Nc2ccc(C(=O)/C=C/c3cc(OC)c(OC)c(OC)c3)cc2)nnc1-c1cc(-c2ccc(OC)cc2)nc2ccccc12,96.4% (inactive)
3,Nc1ncnc2c1c(C(F)(F)F)cn2[C@@H]1O[C@H](CO)[C@@H](O)[C@H]1O,-26.1% (active)
4,COc1cc(OC)cc(N2C(=O)N(Cc3ccc(C(C)(C)C)cc3)c3ccccc3S2(=O)=O)c1,67.9% (inactive)
5,CC(C)C1(C(C)C)NC(=O)NC1=O,95.1% (inactive)
6,Cc1cn(C(C=O)OC(C=O)CO)c(=O)[nH]c1=O (stereo not given),103% (inactive)
7,Cn1ccnc1C(=O)/C=C/c1ccc(C(=O)Nc2ccc(F)cc2)cc1,-6.9% (active)
8,NNC(=O)C1CC2c3ccccc3C1c1ccccc12 (stereo not given),113% (inactive)
9,C=C(C)[C@@H]1CC[C@]2(C(=O)N3CCNCC3)CC[C@]3(C)[C@H](CC[C@@H]4[C@@]5(C)C/C(=C/c6ccncc6)C(=O)C(C)(C)[C@@H]5CC[C@]43C)[C@@H]12,99.7% (inactive)
10,CCCCCCCC(=O)SCC/C=C/[C@@H]1CC(=O)NCc2nc(cs2)C2=N[C@@](C)(CS2)C(=O)N[C@@H](C(C)C)C(=O)N1,8.7% (active)
11,NC(=O)c1cc(I)ccc1NC(=O)/C=C/c1ccccc1,0.952% (active)
12,Cc1cc(NCCCNc2ccnc3cc(Cl)ccc23)nc(N2CCN(C)CC2)n1,15.7% (inactive)
13,N[C@@H](CCCCNCC(=O)O)C(=O)O,106% (inactive)
14,Cc1nccc2c3ccc(OCc4cn(-c5ccc(Br)cc5)nn4)cc3n(CC(C)C)c12,-48.1% (active)
15,COc1cc2c(cc1OCCCCN1CCN(C(=S)SCCC(C#N)(c3ccccc3)c3ccccc3)CC1)N=C[C@@H]1CCCN1C2=O,-40.8% (active)
16,COc1cc2c(cc1OC)C(=O)/C(=C/c1cc(C)c(O)c(C)c1)S2,-3.56% (active)
17,COc1ccc(/C=C/C(c2cc(OC)c(OC)c(OC)c2)n2ccnc2)cc1O (stereo not given),-36.6% (active)
18,N#Cc1cnc2ccc(NCc3cnc[nH]3)cc2c1Nc1ccc(F)c(Cl)c1,79.4% (inactive)
19,CCCCCCCCCC(C)NC(=O)CCl (stereo not given),92.3% (inactive)
20,O=C(C(=O)N1CCOCC1)c1ccc(OC2OC(CO)C(O)C(O)C2O)cc1 (stereo not given),82.7% (inactive)

row,SMILES,growth
1,C#CCOc1cccc(-c2ncc3cc(NC(=O)CCl)ccc3n2)c1,14.3% (inactive)
2,CC(C)c1ccc(C(=O)Nc2sc3c(CN(C)C)c(O)ccc3c2C(N)=O)cc1,24.2% (inactive)
3,NC(=NCCCC1(c2ccccc2)CCCC1)Nc1ccc(Cl)cc1,77.2% (inactive)
4,CNC(=O)c1cc(Oc2cccc3nc(Nc4ccc(F)c(Cl)c4)ccc23)ccn1,31.1% (inactive)
5,Cc1ccc(OC2=C(C#N)C(=N)N3C(=NN2)Sc2c(C)ccc(C)c23)cc1,109% (inactive)
6,O=C1/C(=C/c2cccc(OCc3ccccc3)c2)Oc2cc(OCCN3CCCCC3)ccc21,67% (inactive)
7,COc1ccc2nc(/C=C/c3ccc(N(C)C)cc3)sc2c1,51.1% (inactive)
8,O=C1c2cccc3c(-c4ccc5c(c4)ncn5C4CCCCC4)ccc(c23)C(=O)N1CCO,103% (inactive)
9,CC(C(=O)O)N1C(N)=NNC1c1ccccc1O (stereo not given),92.8% (inactive)
10,C=C(C)[C@@H]1CC[C@]2(C(=O)N3CCN(C)CC3)CC[C@]3(C)[C@H](CC[C@@H]4[C@@]5(C)C/C(=C/c6ccncc6)[C@H](O)C(C)(C)[C@@H]5CC[C@]43C)[C@@H]12,-25.2% [100 µM] (active)
11,O=C(NCc1ccc(F)cc1)C1CN(c2ccc(Cl)cc2)N(c2ccc(Cl)cc2)C1=O (stereo not given),43.6% (inactive)
12,CCCc1nc(C(C)(C)O)c(C(=O)O)n1Cc1ccc(-c2ccccc2-c2nn[nH]n2)cc1,107% (inactive)
13,CO[C@H](C(=O)[C@@H](O)[C@@H](C)O)[C@@H]1Cc2cc3cc(O[C@H]4C[C@@H](O[C@H]5C[C@@H](O)[C@H](O)C(C)O5)[C@H](O)C(C)(O)O4)cc(O)c3c(O)c2C(=O)[C@H]1O[C@H]1C[C@@H](O[C@H]2C[C@@H](O[C@H]3C[C@@H](OC)[C@H](O)C(C)O3)[C@@H](O)C(C)O2)[C@H](O)C(C)O1 (stereo not given in full),71% (inactive)
14,Cc1ccc(Nc2cc(Cl)c([N+](=O)[O-])cc2[N+](=O)[O-])cc1,6.39% (active)
15,O=c1cc(-c2ccc3c(c2)OCCO3)oc2cc(Cl)ccc12,110% (inactive)
16,CCOC(=O)/C(C#N)=C\Nc1ccc2ncnc(Nc3ccc(Cl)cc3Cl)c2c1,108% (inactive)
17,C/C(=N\O)C(=O)NCCCCCC(=O)Nc1ccccc1,93.2% (inactive)
18,COc1cc2c(cc1-c1c(C)noc1C)ncc1nc(C3CCCCC3)n([C@@H](C)COC(F)F)c12,17.4% (inactive)
19,O=C(NCCNc1nccc(-c2c(-c3cccc(O)c3)nc3sccn23)n1)c1ccccc1,93.3% (inactive)
20,Cc1ccc(S(=O)(=O)c2ccccc2)cc1,12.8% (inactive)
